The values that follow come from PubChem BioAssay (EPA / NIEHS).

Values joined by “and” are separate entries in the source; they are usually repeats but may differ in a detail not shown here. Equal values may be shown once. Results filed as inconclusive are left out. Active and inactive are the calls of the source. The calls were made as follows: active = hit-call score of the fitted dose curve at least 0.9, where 1 is the maximum; inconclusive = response in the unintended direction; inactive = score below 0.9.

human FYN Proto-Oncogene, Src family Tyrosine Kinase (Fyn), FYN (gene 2534), sequence (P06241 whole entry, looked up): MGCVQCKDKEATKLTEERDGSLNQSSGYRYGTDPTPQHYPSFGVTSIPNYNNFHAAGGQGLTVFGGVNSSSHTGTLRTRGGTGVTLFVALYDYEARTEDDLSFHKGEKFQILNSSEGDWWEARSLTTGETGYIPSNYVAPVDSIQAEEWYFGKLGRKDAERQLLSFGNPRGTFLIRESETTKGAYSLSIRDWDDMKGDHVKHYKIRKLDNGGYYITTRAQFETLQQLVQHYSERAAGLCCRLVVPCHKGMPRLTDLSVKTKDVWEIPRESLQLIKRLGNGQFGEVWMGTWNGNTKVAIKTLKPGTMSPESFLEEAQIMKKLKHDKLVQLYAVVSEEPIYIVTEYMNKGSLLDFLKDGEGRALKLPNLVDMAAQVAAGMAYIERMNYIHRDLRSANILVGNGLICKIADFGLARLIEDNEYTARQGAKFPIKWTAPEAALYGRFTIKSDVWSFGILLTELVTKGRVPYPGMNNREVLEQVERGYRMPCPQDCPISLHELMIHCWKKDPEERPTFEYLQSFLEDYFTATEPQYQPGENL
Histone deacetylase 3 (Homo sapiens), sequence (O15379 whole entry, looked up): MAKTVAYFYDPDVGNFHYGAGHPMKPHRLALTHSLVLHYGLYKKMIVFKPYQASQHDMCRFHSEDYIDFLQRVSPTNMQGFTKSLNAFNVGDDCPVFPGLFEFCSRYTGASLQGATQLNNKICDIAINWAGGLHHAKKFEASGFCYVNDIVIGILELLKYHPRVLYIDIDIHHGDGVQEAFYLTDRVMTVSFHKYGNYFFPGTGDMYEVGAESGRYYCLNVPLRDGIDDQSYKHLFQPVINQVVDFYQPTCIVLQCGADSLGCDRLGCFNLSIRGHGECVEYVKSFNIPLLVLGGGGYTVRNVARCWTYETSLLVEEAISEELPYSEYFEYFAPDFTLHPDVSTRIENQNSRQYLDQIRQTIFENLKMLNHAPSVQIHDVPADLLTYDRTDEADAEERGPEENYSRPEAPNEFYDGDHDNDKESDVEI

The first experiment addresses human FYN Proto-Oncogene, Src family Tyrosine Kinase (Fyn), FYN (gene 2534) (UniProt P06241). Nature of the experiment: NVS_ENZ_hFyn: NovaScreen (NVS) Enzymatic Assay for human FYN Proto-Oncogene, Src family Tyrosine Kinase (Fyn) (AID 2283161). Summed up: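 Cell-free kinase activity read by fluorescence after mobility-shift separation of substrate and product, 1 h post-dose. Initial single concentration 25 uM in duplicate, then concentration-response follow-up; DMSO baseline.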
Consider `CC(C)CCCCCCc1ccc(O)cc1`, for which the molecule was classed as inactive.
On to `S=C([S-])NCCNC(=S)[S-].[Mn+2]`, for which the molecule was classed as inactive.
For `c1ccc2[nH]c(-c3cscn3)nc2c1`, the call was inactive.
For the molecule `O=C(c1ccc(O)cc1O)c1ccc(O)cc1O`, the AC50 was 15.1 µM (active).

Another experiment addresses Histone deacetylase 3 (Homo sapiens) (UniProt O15379). Nature of the experiment: NVS_ENZ_hHDAC3: NovaScreen (NVS) Enzymatic Assay for human Histone Deacetylase 3 (HDAC3) (AID 2283163). The gist of the method:
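Cell-free enzyme format: loss of fluorescent product after mobility-shift separation, 1 h incubation, recombinant human HDAC3. Single 25 uM duplicate screen first, then concentration series to a 50 uM top for hits; DMSO as baseline.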
`CC(C)CCCCCCc1ccc(O)cc1`: the molecule was called inactive.
Consider `O=C(c1ccc(O)cc1O)c1ccc(O)cc1O`, for which the molecule was classed as inactive.
On the same count and under the same terms, under `COC(=O)c1ccc(CNS(C)(=O)=O)cc1S(=O)(=O)NC(=O)Nc1nc(OC)cc(OC)n1` stands “inactive”.
For the molecule `S=C(S)NCCNC(=S)S.[Mn+2].[S-]C([S-])=NCCN=C([S-])[S-].[Zn+2]`, the AC50 was 10 µM (active) and 445 nM (active).
Consider `N#CSCSc1nc2ccccc2s1`, for which the AC50 was 20 µM (active).
For the molecule `CSC(=O)c1cccc2nnsc12`, the molecule was classed as inactive.

The target in a further experiment is Glycogen synthase kinase-3 beta (Homo sapiens) (UniProt P49841). Nature of the experiment: NVS_ENZ_hGSK3b: NovaScreen (NVS) Enzymatic Assay for human Glycogen Synthase Kinase-3 beta (GSK3b) (AID 2283165). The gist of the method: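 Recombinant enzyme with specific fluorescent substrate, 1 h, product separated by electrophoretic mobility shift. Primary duplicate screen at 25 uM; actives (e.g. 30% inhibition) followed in singleton concentration-response to 50 uM. Signal loss fitted versus DMSO.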
Glycogen synthase kinase-3 beta (Homo sapiens), sequence (P49841 whole entry, looked up): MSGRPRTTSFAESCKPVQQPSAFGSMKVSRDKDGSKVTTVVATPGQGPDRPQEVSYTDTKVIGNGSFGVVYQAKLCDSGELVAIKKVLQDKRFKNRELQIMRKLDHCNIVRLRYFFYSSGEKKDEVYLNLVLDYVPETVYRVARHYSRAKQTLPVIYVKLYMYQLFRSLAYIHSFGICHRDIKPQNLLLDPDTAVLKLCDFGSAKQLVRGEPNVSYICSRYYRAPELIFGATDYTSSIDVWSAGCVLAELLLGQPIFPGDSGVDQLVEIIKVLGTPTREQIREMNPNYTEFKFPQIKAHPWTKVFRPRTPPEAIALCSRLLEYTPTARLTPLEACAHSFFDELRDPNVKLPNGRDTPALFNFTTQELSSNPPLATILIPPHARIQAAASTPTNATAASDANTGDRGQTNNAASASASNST
For the molecule `CC(C)CCCCCCc1ccc(O)cc1`, the result was inactive.
In the case of `S=C([S-])NCCNC(=S)[S-].[Mn+2]`, the AC50 is 306 nM (active).
As to `c1ccc2[nH]c(-c3cscn3)nc2c1`, the call was inactive.
Take `O=C(c1ccc(O)cc1O)c1ccc(O)cc1O`: the AC50 was 25000 nM (active).
Take `S=C(S)NCCNC(=S)S.[Mn+2].[S-]C([S-])=NCCN=C([S-])[S-].[Zn+2]`: the AC50 was 1.08 µM (active) and 3.32 µM (active) and 678 nM (active).
For the molecule `O=C(O)C1(C(=O)Nc2ccc(Cl)cc2Cl)CC1`, the molecule was called inactive.
As for `CC(=O)[C@H]1CC[C@H]2[C@@H]3CCC4=CC(=O)CC[C@]4(C)[C@H]3CC[C@]12C`, the molecule was called inactive.
